In PubChem BioAssay (NCI):
Compounds without any hit were thinned out: in the full panel of roughly 79,000, 15% have a hit. Calls of active or inactive are those of the source. Rule as the data show it: active = growth inhibition above about 70%; inactive = the rest.

Assays:
[1] = NCI Yeast Anticancer Drug Screen. Data for the rad52 strain (AID 147);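 also: 0% = growth of vehicle-treated control cultures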; details: S. cerevisiae rad52 mutant growth inhibition, hits give high values
Method in brief: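 Growth of repair-deficient yeast cells was compared between compound-treated and vehicle-treated cultures to give percent inhibition.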

[2] = NCI Yeast Anticancer Drug Screen. Data for the wt1 strain (AID 149);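 also: 0% = growth of vehicle-treated wt1 cultures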; details: S. cerevisiae wt1 strain (SPY 50644) growth inhibition, hits give high values
Method in brief: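 Measured: growth of wt1 yeast under compound versus vehicle treatment, reported as inhibition.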

[3] = NCI Yeast Anticancer Drug Screen. Data for the mgt1 strain (AID 153); details: S. cerevisiae mgt1 mutant growth inhibition, hits give high values
Method in brief: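 Compounds were applied to mgt1 mutant yeast, and growth was then compared against vehicle-treated control cultures to give percent inhibition.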

[4] = NCI Yeast Anticancer Drug Screen. Data for the rad50 strain (AID 155);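 also: 0% = growth of vehicle-only cultures of the same strain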; details: S. cerevisiae rad50 strain growth inhibition, hits give high values
Method in brief: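 Growth of the mutant yeast was measured after compound exposure and referenced to vehicle-treated cultures.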

[5] = NCI Yeast Anticancer Drug Screen. Data for the mec2-1 strain (AID 157); details: S. cerevisiae mec2-1 strain, hits give high values
Method in brief: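 Compounds were applied to mec2-1 yeast cells. Their growth was then compared with that of vehicle-treated cultures to give growth inhibition.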

[6] = NCI Yeast Anticancer Drug Screen. Data for the rad14 strain (AID 159);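 also: 0% = growth of vehicle-treated control cultures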; details: S. cerevisiae rad14 strain growth inhibition, hits give high values
Method in brief: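 Here, inhibition of yeast growth was measured after compound exposure, using a strain with a genetic defect in DNA damage repair and vehicle-treated cultures as the reference.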

[7] = NCI Yeast Anticancer Drug Screen. Data for the sgs1 mgt1 strain (AID 161);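 also: 0% = growth of cultures given vehicle only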; details: S. cerevisiae sgs1 mgt1 strain, hits give high values
Method in brief: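 Compounds are added to genetically altered yeast, and growth is compared with cultures given vehicle alone to give percent inhibition.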

[8] = NCI Yeast Anticancer Drug Screen. Data for the CLN2oe strain (AID 163);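 also: 0% = growth of vehicle-only control cultures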; details: S. cerevisiae CLN2oe strain, hits give high values
Method in brief: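 Cells of an engineered yeast line with disturbed cell-cycle regulation are treated with compound. Inhibition of growth is then calculated relative to the vehicle-treated reference.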

[9] = NCI Yeast Anticancer Drug Screen. Data for the cln2 rad14 strain (AID 165);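 also: 0% = growth equal to vehicle treated cultures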; details: S. cerevisiae cln2 rad14 strain, hits give high values
Method in brief: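 Strain: cln2 rad14 yeast, altered in cell cycle control and DNA damage repair. Read-out: growth inhibition vs vehicle.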

[10] = NCI Yeast Anticancer Drug Screen. Data for the bub3 strain (AID 167); details: S. cerevisiae bub3 mutant strain, hits give high values
Method in brief: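 Whole-cell yeast assay. The mutant strain was incubated with compounds, and growth inhibition was determined by comparison with vehicle-treated cells.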

[11] = NCI Yeast Anticancer Drug Screen. Data for the wt2 strain (AID 169);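 also: 0% = growth of vehicle-treated yeast cultures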; details: S. cerevisiae wt2 strain growth inhibition, hits give high values
Method in brief: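 Growth of compound-treated yeast is measured and expressed as inhibition relative to vehicle-only controls.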

[12] = NCI Yeast Anticancer Drug Screen. Data for the mlh1 strain (AID 171);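 also: 0% = growth of vehicle-treated control cultures of the same strain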; details: S. cerevisiae mlh1 strain growth inhibition, hits give high values
Method in brief: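 Test agents were incubated with yeast bearing a defined DNA damage repair or cell cycle control alteration; values are growth inhibition normalised to vehicle-treated cultures.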

[13] = NCI Yeast Anticancer Drug Screen. Data for the sgs1 strain (AID 173);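 also: 0% = growth of vehicle-only control cultures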; details: S. cerevisiae sgs1 mutant, hits give high values
Method in brief: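 Strain with an altered DNA repair or cell cycle pathway exposed to compound. Growth then measured. Value = inhibition versus vehicle control.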

[14] = NCI Yeast Anticancer Drug Screen. Data for the mlh1 rad18 strain (AID 175); details: S. cerevisiae mlh1 rad18 strain growth inhibition, hits give high values
Method in brief: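 A repair-deficient yeast strain is exposed to test compound, and growth is scored relative to vehicle-treated controls.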

[15] = NCI Yeast Anticancer Drug Screen. Data for the rad18 strain (AID 177); details: S. cerevisiae rad18 mutant growth inhibition, hits give high values
Method in brief: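 DNA-repair-defective yeast; compound treatment; growth inhibition scored against vehicle.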

[16] = at 5.0 µM (retest, dose inferred, filed as 0.5)
[17] = at 50.0 µM (retest, dose inferred, filed as 5.0)

Measured: growth inhibition

COC1=CC(=O)C(C2(OC(C)C)OC(=O)C(Cl)=C2Cl)=CC1=O (stereo not drawn)
inactive: [1]; at 1.2 µM 1% | [1]; at 3.7 µM 22% | [2]; at 1.2 µM 1% | [2]; at 3.7 µM 8% | [3]; at 1.2 µM -3% | [3]; at 3.7 µM 17% | [4]; at 1.2 µM 1% | [4]; at 3.7 µM 33% | [4]; [16] 56% | [5]; at 1.2 µM 8% | [5]; at 3.7 µM 65% | [5]; [16] 47% | [6]; at 1.2 µM 3% | [6]; at 3.7 µM 37% | [7]; [16] 53% | [8]; at 1.2 µM 0% | [9]; [16] 30% | [9]; at 50.0 µM 63.5% | [10]; at 1.2 µM 0% | [10]; at 3.7 µM 34% | [10]; [16] 30% | [10]; at 50.0 µM 59.9% | [11]; at 1.2 µM -1% | [11]; at 3.7 µM 10% | [12]; at 1.2 µM 2% | [12]; at 3.7 µM 27% | [13]; at 1.2 µM 2% | [13]; at 3.7 µM 37% | [14]; [16] 43% | [15]; at 1.2 µM 7% | [15]; at 3.7 µM 49%
active: [1]; at 11.0 µM 99% | [1]; at 33.0 µM 99% | [1]; at 100.0 µM 99% | [2]; at 11.0 µM 97% | [2]; at 33.0 µM 99% | [2]; at 100.0 µM 99% | [3]; at 11.0 µM 99% | [3]; at 33.0 µM 99% | [3]; at 100.0 µM 99% | [4]; at 11.0 µM 99% | [4]; at 33.0 µM 99% | [4]; [17] 99% | [4]; at 50.0 µM 96.2% | [4]; at 100.0 µM 99% | [5]; at 11.0 µM 100% | [5]; at 33.0 µM 100% | [5]; [17] 99% | [5]; at 50.0 µM 86.7% | [5]; at 100.0 µM 99% | [6]; at 11.0 µM 99% | [6]; at 33.0 µM 99% | [6]; at 100.0 µM 99% | [7]; [17] 99% | [7]; at 50.0 µM 99.5% | [8]; at 3.7 µM 87% | [8]; at 11.0 µM 99% | [8]; at 33.0 µM 99% | [8]; at 100.0 µM 99% | [9]; [17] 99% | [10]; at 11.0 µM 99% | [10]; at 33.0 µM 99% | [10]; [17] 99% | [10]; at 100.0 µM 99% | [11]; at 11.0 µM 98% | [11]; at 33.0 µM 99% | [11]; at 100.0 µM 99% | [12]; at 11.0 µM 99% | [12]; at 33.0 µM 99% | [12]; at 100.0 µM 99% | [13]; at 11.0 µM 99% | [13]; at 33.0 µM 99% | [13]; at 100.0 µM 99% | [14]; [17] 99% | [14]; at 50.0 µM 91.8% | [15]; at 11.0 µM 99% | [15]; at 33.0 µM 99% | [15]; at 100.0 µM 99%
